Records with an inconclusive call do not appear. Active and inactive are the calls of the source. Unless noted, calls follow the shape of the dose curve; as a rule, active = well fitted curve in the direction sought with a large enough effect in the repeat runs; inconclusive = weak or mixed curves; inactive = no such curve, though single readings can be large; an effect the other way counts as inactive or inconclusive.
Assays:
[1] = qHTS assay for small molecule agonists of the p53 signaling pathway - cell viability (AID 651633; calls by dose curve;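 also: p53RE-bla HCT reporter cells with a stable beta-lactamase p53 reporter; series mostly up to about 83 µM; nearly all actives have a fitted effect of over 30% in size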)
In short: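 p53RE-bla cells, seeded at 4,000 per well and rested 5 h at 37 C/5% CO2, received compounds in DMSO for 16 h at 37 C. CellTiter-Glo was then added, and luminescence was read after 30 min at room temperature to gauge cytotoxicity.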

[2] = qHTS assay for small molecule disruptors of the mitochondrial membrane potential - cell viability (AID 720634; calls by dose curve;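 also: human HepG2 liver cancer cells; series mostly up to about 83 µM; nearly all actives have a fitted effect of over 20% in size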)
In short: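 Cytotoxicity was quantified from ATP content by CellTiter-Glo luminescence in the same wells as the MMP dye read-out. HepG2 (2,000 cells/well) were plated overnight and exposed to compounds for 1 hr at 37 C.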

[3] = qHTS assay to test for compound auto fluorescence at 590 nm (red) in HepG2 cells (AID 720674)
In short: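 Compound auto-fluorescence is scored relative to Rose Bengal sodium, measured at 540/590 nm in live HepG2 cultures after 1 hr compound contact (37 C, 5% CO2).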

[4] = qHTS assay to test for compound auto fluorescence at 535 nm (green) in HepG2 cells (AID 720675)
[5] = qHTS assay to test for compound auto fluorescence at 460 nm (blue) in HEK293 cells (AID 720678)
In short: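 Cells were seeded and left to adhere for 4-5 hr at 37C. Compounds were then pin-transferred. After an overnight incubation at 37C under 5% CO2, intrinsic fluorescence at 405/460 nm was measured and referenced to triamterene.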

[6] = qHTS assay to test for compound auto fluorescence at 590 nm (red) in HEK293 cells (AID 720679)
In short: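 Each well held 2,000 HEK293 cells in medium containing 10% dialyzed FBS. Following 4-5 hr attachment at 37C, 23 nL test compound or DMSO was added; plates sat overnight, and red fluorescence (540/590nm) was recorded.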

[7] = qHTS assay to test for compound auto fluorescence at 535 nm (green) in HEK293 cells (AID 720680)
[8] = qHTS assay to test for compound auto fluorescence at 460 nm (blue) in HEK293 cell free culture (AID 720681)
In short: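 Test compounds were pinned into cell-free culture medium (DMEM with 10% FBS) and fluorescence was read directly at Ex/Em 405/460 nm. Signals were expressed as fluorescence equivalents of triamterene, with DMSO vehicle as control.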

[9] = qHTS assay to test for compound auto fluorescence at 590 nm (red) in HEK293 cell free culture (AID 720683)
In short: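 Tox21 10K library compounds were pinned into cell-free DMEM with 10% FBS and fluorescence was read at excitation 540 nm. Activity is expressed as Rose Bengal sodium equivalency.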

[10] = qHTS assay to test for compound auto fluorescence at 590 nm (red) in HepG2 cell free culture (AID 720684)
In short: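 Ex 540 / Em 590 nm read of compound in cell-free MEM (10% FBS). Rose Bengal sodium reference.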

[11] = qHTS assay to test for compound auto fluorescence at 460 nm (blue) in HepG2 cell free culture (AID 720685)
In short: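 Cell-free plates of MEM plus 10% FBS received 23 nL compound or DMSO vehicle; blue-channel (405/460 nm) intensity scored against triamterene as reference fluorophore.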

[12] = qHTS assay to test for compound auto fluorescence at 535 nm (green) in HepG2 cell free culture (AID 720686)
[13] = qHTS assay to test for compound auto fluorescence at 460 nm (blue) in HepG2 cells (AID 720687)
In short: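 Cells (2,000/well in MEM with 10% FBS) attached overnight at 37 C, then were exposed to compound or DMSO for 1 hr at 37 C, 5% CO2. Fluorescence read at Ex/Em 405/460 nm, expressed as triamterene-equivalent signal.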

[14] = qHTS assay for small molecules that induce genotoxicity in human embryonic kidney cells expressing luciferase-tagged ATAD5 - cell viability (AID 651634; calls by dose curve; also: nearly all actives have a fitted effect of over 25% in size)
In short: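 Cytotoxicity counter-readout: after 15.5 hr compound treatment at 37C, live-cell protease activity in ATAD5-luciferase HEK293T cells measured by CellTiter-Fluor fluorescence, 30 min development at 37C.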

[15] = qHTS assay for small molecule disruptors of the mitochondrial membrane potential (AID 720635)
In short: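 HepG2 cells (2,000/well) attached overnight at 37C, then took compound for 1 hr at 37C, 5% CO2. Mito-MPS dye was added for 30 min; fluorescence was read at 490/535 nm (monomers) and 540/590 nm (aggregates).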

[16] = qHTS assay to test for compound auto fluorescence at 535 nm (green) in HEK293 cell free culture (AID 720682)
In short: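 Cell-free medium (DMEM, 10% FBS) receives compound or DMSO by pintool. Plate read directly at Ex 485/Em 535 nm. Signal converted to fluorescein equivalency.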

[17] = target: Glucocorticoid receptor (Homo sapiens) (UniProt P04150); experiment: qHTS assay to identify small molecule agonists of the glucocorticoid receptor (GR) signaling pathway (AID 720691; active = well fitted activation curve with a large enough effect in the signal ratio in the repeat runs, not every such curve was filed as active; the % refers to the signal ratio)
In short: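 Agonist-mode qHTS in HeLa cells stably expressing a glucocorticoid-response-element beta-lactamase reporter. Fluorescence intensity read with FRET substrate (2 h, room temperature) after 18 h compound treatment at 37 C.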

[18] = target: Glucocorticoid receptor (Homo sapiens) (UniProt P04150); experiment: qHTS assay to identify small molecule antagonists of the glucocorticoid receptor (GR) signaling pathway (AID 720692; active = well fitted inhibition curve with a large enough effect in the signal ratio in the repeat runs, not every such curve was filed as active; the % refers to the signal ratio)
In short: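 Inhibition of dexamethasone-driven (5 nM final) beta-lactamase expression was measured in GRE-reporter HeLa cells over 18 h at 37C. Fluorescence was read after 2 h with the B/G FRET substrate at room temperature.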

[19] = qHTS assay for small molecules that induce genotoxicity in human embryonic kidney cells expressing luciferase-tagged ATAD5 (AID 651632); also: nearly all actives have a fitted effect of over 15% in size
In short: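 A rise in luciferase signal from ATAD5-tagged HEK293T cells marks genetic stress. Cells were exposed to compounds for 16 hr at 37C, 5% CO2, then luciferase was quantified after a 30 min room-temperature incubation with Amplite.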
% is scaled to controls: 0 for no effect and ±100 for the full control effect.

Sequence of Glucocorticoid receptor (Homo sapiens) (P04150 whole entry, looked up): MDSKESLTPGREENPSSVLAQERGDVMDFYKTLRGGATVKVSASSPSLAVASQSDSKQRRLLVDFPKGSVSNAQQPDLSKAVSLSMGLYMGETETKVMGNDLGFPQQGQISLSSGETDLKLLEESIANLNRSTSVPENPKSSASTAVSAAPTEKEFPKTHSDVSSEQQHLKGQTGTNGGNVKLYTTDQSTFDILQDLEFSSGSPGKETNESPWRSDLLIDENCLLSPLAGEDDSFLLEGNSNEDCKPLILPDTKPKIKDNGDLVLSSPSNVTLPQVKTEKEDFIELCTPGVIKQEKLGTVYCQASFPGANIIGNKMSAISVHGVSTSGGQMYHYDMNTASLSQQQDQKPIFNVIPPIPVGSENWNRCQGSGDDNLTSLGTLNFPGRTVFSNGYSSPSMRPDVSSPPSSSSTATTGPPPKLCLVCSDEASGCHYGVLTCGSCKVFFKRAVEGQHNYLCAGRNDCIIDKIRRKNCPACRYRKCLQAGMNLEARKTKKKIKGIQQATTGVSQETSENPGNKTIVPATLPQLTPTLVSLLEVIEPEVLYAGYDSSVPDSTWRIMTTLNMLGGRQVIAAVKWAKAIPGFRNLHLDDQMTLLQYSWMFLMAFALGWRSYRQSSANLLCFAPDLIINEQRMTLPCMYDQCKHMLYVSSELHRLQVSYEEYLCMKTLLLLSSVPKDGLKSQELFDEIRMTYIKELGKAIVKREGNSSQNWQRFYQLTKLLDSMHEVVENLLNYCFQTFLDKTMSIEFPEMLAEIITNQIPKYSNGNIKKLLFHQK

O=CO
inactive: activity change, negative = cytotoxicity [1] 17.2% [at 8.08 µM] | activity change, negative = cytotoxicity [2] 10.1% [at 8.08 µM] | fluorescence, relative to Rose Bengal [3] 0.134% [at 9.17 µM] | fluorescence, % of fluorescein control [4] -0.0157% [at 9.17 µM] | fluorescence, % of triamterene [5] 0.001% [at 9.17 µM] | fluorescence, % of fluorescent control [6] 0.473% [at 9.17 µM] | fluorescence, % of fluorescein [7] -0.109% [at 9.17 µM] | fluorescence, % of fluorescent control [8] -0.189% [at 9.17 µM] | fluorescence, % of fluorescent control [9] -0.0633% [at 9.17 µM] | fluorescence, % of Rose Bengal [10] 0.0285% [at 9.17 µM] | fluorescence, % of fluorescent control [11] -0.136% [at 9.17 µM] | fluorescence, % of fluorescein control [12] -0.0013% [at 9.17 µM] | fluorescence, % of fluorescent control [13] 0.0876% [at 9.17 µM]

O=C1NC2NC(=O)NC2N1 (centres undefined)
inactive: outcome [1] | Potency [14] | outcome [2] | Potency [15] | outcome [3] | outcome [4] | outcome [5] | outcome [6] | outcome [7] | outcome [8] | outcome [9] | outcome [10] | outcome [11] | outcome [13]

Cc1cccc(NC(=S)N(C)C)c1
inactive: Potency [14] | outcome [2] | outcome [3] | outcome [4] | outcome [5] | outcome [6] | outcome [7] | outcome [8] | outcome [16] | outcome [9] | outcome [10] | outcome [11] | outcome [12] | outcome [13] | Potency [17] | outcome [18]

CO/N=C(/C(=O)N[C@@H]1C(=O)N2C(C(=O)O)=C(Cn3nnc(C)n3)CS[C@H]12)c1csc(N)n1
inactive: outcome [19] | Potency [14] | outcome [2] | Potency [15] | outcome [3] | outcome [4] | outcome [5] | outcome [6] | outcome [7] | outcome [8] | outcome [16] | outcome [9] | outcome [10] | outcome [11] | outcome [12] | outcome [13] | outcome [18]

CCCCCCCCCCCCC1CO1 (centres undefined)
inactive: outcome [1] | outcome [2] | Potency [15] | outcome [3] | outcome [4] | outcome [5] | outcome [6] | outcome [7] | outcome [8] | outcome [16] | outcome [9] | outcome [10] | outcome [11] | outcome [12] | outcome [13] | outcome [18]

C=CCOCC(O)CCl (centres undefined)
inactive: outcome [19] | outcome [1] | Potency [14] | outcome [2] | outcome [3] | outcome [4] | outcome [5] | outcome [6] | outcome [7] | outcome [8] | outcome [16] | outcome [9] | outcome [10] | outcome [12] | outcome [13] | outcome [18]

O=S(=O)(O)SSS(=O)(=O)O
inactive: outcome [19] | outcome [1] | Potency [14] | outcome [2] | outcome [3] | outcome [4] | outcome [5] | outcome [6] | outcome [7] | outcome [8] | outcome [9] | outcome [10] | outcome [11] | outcome [12] | outcome [13]

CCCCCCCCCCCCOC(C)=O
inactive: outcome [1] | Potency [14] | outcome [2] | Potency [15] | outcome [3] | outcome [4] | outcome [5] | outcome [6] | outcome [7] | outcome [8] | outcome [16] | outcome [9] | outcome [10] | outcome [11] | outcome [13]

O=S(=O)(O)CCO
inactive: outcome [19] | outcome [1] | Potency [14] | outcome [3] | outcome [4] | outcome [5] | outcome [6] | outcome [7] | outcome [8] | outcome [16] | outcome [9] | outcome [10] | outcome [12] | Potency [17] | outcome [18]

C=CCOc1c(Br)cc(Br)cc1Br
inactive: outcome [19] | outcome [1] | Potency [14] | outcome [2] | outcome [3] | outcome [4] | outcome [5] | outcome [6] | outcome [7] | outcome [8] | outcome [9] | outcome [10] | outcome [12] | Potency [17]

CC(C)CCC(=O)CCC(C)C
inactive: outcome [19] | outcome [1] | Potency [14] | outcome [2] | outcome [3] | outcome [4] | outcome [5] | outcome [6] | outcome [7] | outcome [8] | outcome [16] | outcome [9] | outcome [10] | outcome [12] | outcome [13]

Cn1c(=O)c2c(ncn2CC2OCCO2)n(C)c1=O
inactive: outcome [19] | Potency [14] | outcome [2] | outcome [3] | outcome [4] | outcome [5] | outcome [6] | outcome [7] | outcome [8] | outcome [9] | outcome [10] | outcome [12] | outcome [13]

COc1ccc(/C=N/NC(=O)c2ccncc2)cc1OC
inactive: outcome [1] | Potency [14] | outcome [2] | Potency [15] | outcome [3] | outcome [4] | outcome [5] | outcome [6] | outcome [7] | outcome [8] | outcome [16] | outcome [9] | outcome [10] | outcome [11] | outcome [12] | outcome [13] | Potency [17] | outcome [18]

CC1=CC[C@H](CC=O)C1(C)C
inactive: outcome [1] | Potency [14] | outcome [2] | Potency [15] | outcome [3] | outcome [4] | outcome [5] | outcome [6] | outcome [7] | outcome [8] | outcome [16] | outcome [9] | outcome [10] | outcome [11] | outcome [12] | outcome [13] | Potency [17]

Reference: PubChem BioAssay (Tox21)
